# From PubChem
# SNCA expr inhib = Primary qHTS assay for inhibitors of alpha-synuclein gene (SNCA) expression; HEK-293 SNCA-luciferase knock-in, luminescence, 24 h; Potency, µM (top dose mostly 57.2 µM), actives largely listed as inhibitors; actives 0.17% (n = 140,000); further: nearly all actives have a fitted effect of over 45% in size
# HEK293 viab = GF-AFC viability counterscreen for inhibitors of alpha-synuclein gene (SNCA) expression; HEK-293-SNCA-luc viability, GF-AFC fluorescence, 24 h; Potency, µM (doses to about 57.1 µM), actives largely listed as cytotoxic; actives 0.12% (n = 150,000); AID 1671193, 2021; further: nearly all actives have a fitted effect of over 30% in size
#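 Cytotoxicity counterscreen: after 24 h compound treatment of genome-edited SNCA-luciferase HEK-293 cells, live-cell protease substrate GF-AFC read by fluorescence after 30 min; activity scaled between DMSO (0%) and medium-only (-100%), curves Hill-fitted.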
# GPT2 inhibitor = Primary qHTS assay for inhibitors of Glutamate pyruvate transaminase 2 (GPT2) | Potency, µM (titrated, usually from 57.7 µM), actives largely listed as inhibitors | actives 0.25% (n = 100,000) | Alanine aminotransferase 2 (Homo sapiens), Q8TD30 | Recombinant GPT2, coupled pyruvate oxidase/HRP Amplex Red fluorescence; further: nearly all actives have a fitted effect of over 60% in size
# Target sequence (Q8TD30 whole entry, looked up): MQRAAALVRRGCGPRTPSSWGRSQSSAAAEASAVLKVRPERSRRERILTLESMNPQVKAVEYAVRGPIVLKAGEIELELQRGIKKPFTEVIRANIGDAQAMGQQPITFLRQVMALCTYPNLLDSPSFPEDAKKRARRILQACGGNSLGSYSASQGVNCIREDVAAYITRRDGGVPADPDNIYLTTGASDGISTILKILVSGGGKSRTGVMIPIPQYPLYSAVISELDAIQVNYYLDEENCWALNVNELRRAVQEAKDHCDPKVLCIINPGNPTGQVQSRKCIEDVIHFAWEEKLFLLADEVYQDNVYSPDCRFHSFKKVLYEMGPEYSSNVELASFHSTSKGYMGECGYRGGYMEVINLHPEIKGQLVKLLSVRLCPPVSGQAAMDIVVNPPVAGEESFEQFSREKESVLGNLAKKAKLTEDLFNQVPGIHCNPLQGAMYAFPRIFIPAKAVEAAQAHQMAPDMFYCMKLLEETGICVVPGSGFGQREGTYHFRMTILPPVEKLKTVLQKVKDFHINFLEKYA
#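 GPT2 10ng/uL, a-KG 250uM, L-Ala 2mM, HEPES pH7.5 + 0.0001% Tween; 30 min RT. Then Amplex mix (PO/HRP/ThPP), 30 min RT dark, fluorescence. AOA 50uM used as positive control.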
# IP6K1 inh = Primary qHTS assay for small molecule inhibitors of Inositol hexaphosphate kinase 1 (IP6K1); activity change, % (series mostly up to about 58 µM); actives 0.81% (n = 140,000); IP6K1 kinase, ADP-Glo luminescence, 2 h; hits give low values; in the data active means activity change below about -25%
#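 ADP-Glo luminescence measures ADP made by human IP6K1 during a 2 h RT reaction with ATP/IP6 (mix at 1.3 mM/130 uM); top library doses 57.5 and 19.1 uM final.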
# IP6K1 conf = Confirmatory qHTS assay for small molecule inhibitors of Inositol hexaphosphate kinase 1 (IP6K1). shares compounds with IP6K1 inh. recombinant IP6K1 kinase, ADP-Glo luminescence, 2 h. Potency, µM (top dose mostly 49 µM), usual class: inhibitors. actives 13% (n = 1,200). AID 1645852, 2021; further: nearly all actives have a fitted effect of over 65% in size
# A number is an active result; - = inactive; ? = inconclusive; . = no result given; ! = not active in a repeat; [ ] = remark or other dose. Hits are enriched below; roughly 1.1% of the tested compounds scored in any of these assays. Unless noted, the call rests on the fitted dose curve; in most records, active means well fitted curve in the direction sought with a large enough effect; inconclusive means small, poorly fitted or top-dose-only effect, or another doubt; inactive means no such curve, though single readings can be large; an effect the other way counts as inactive or inconclusive.
SMILES,SNCA expr inhib,HEK293 viab,GPT2 inhibitor,IP6K1 inh,IP6K1 conf
CN1C[C@H](NCc2ccc(F)cc2)CCC[C@@H](C(=O)NC2CC2)CC1=O,-,-,-,-26,?
Cc1ccc(Nc2ccnc(N3CCC(NC(=O)c4ccc(C)cc4)CC3)n2)cc1,-,-,-,-,.
Cc1cccc(NC(=O)Cn2nnc(C(=O)Nc3ccc(F)c(Cl)c3)c2N)c1,-,-,.,-34,-
O=C(Cc1cccc(Cl)c1)N1CCN(c2nccc(Nc3ccccc3Cl)n2)CC1,-,-,-,-,.
CC(C)c1cc(-c2n[nH]c(=O)n2-c2ccc3c(ccn3C)c2)c(O)cc1O,?,-,-,-43,9.2µM
Cc1ccc(-n2nc(C)c([C@@H]3C=C[C@@H](NS(=O)(=O)c4cccs4)C3)c2C)cc1Cl,-,?,?,-,.
COc1cccc2c1cc1c(=O)n(CC(=O)NCc3ccc(C)o3)nc(C)n12,-,-,.,-30,-
CCN1C(C(=O)c2ccccc2)=C(OC(=O)C(C)C)c2ccccc2S1(=O)=O,?,-,.,-,.
O=C(Nc1ccccc1F)N1CCN(c2ccc3nnc(C4CC4)n3n2)CC1,.,.,.,-,.
CCOc1ccccc1N1CC(c2nc3ccccc3n2CCCOc2ccc(OC)cc2)CC1=O (stereo not given),-,-,.,-27,-
COc1cccc(-c2nccc3c(=O)cc(N4CCOCC4)oc23)c1,-,-,-,-,.
CCOCCNC(=O)C1CCCN(Cc2cccc(-c3ccccc3OC)c2)C1 (stereo not given),-,-,-,-,.
CC(=O)c1cccc(Nc2nc(-c3cccc(C)c3)nc3ccccc23)c1,-,-,.,-39,?
CCOC(=O)[C@@H]1CN(C(=O)OCC(C)C)[C@H]2c3ccc(OC)cc3O[C@@H]12,.,.,.,-,.
CC(NC(=O)[C@H](Cc1ccccc1)NC(=O)OCc1ccccc1)C(=O)CF (stereo not given in full),.,-,-,-,.
CC(C)c1nc2ccc(C(=O)NCCCN3CCN(c4cccc(Cl)c4)CC3)cc2o1,-,-,.,-34,?
COc1cccc(NC(=O)C2CCCN(S(=O)(=O)c3ccc4[nH]c(=O)ccc4c3)C2)c1 (stereo not given),-,-,.,-33,-
O=C(O)Cn1ccc2cc(OCC3CCN(C(=O)CCC(F)(F)F)CC3)cnc21,-,-,?,-,.
Cc1cc(C)c2oc(C(=O)Nc3ccc(S(=O)(=O)N4CCCCC4)cc3)cc(=O)c2c1,?,-,.,-26,-
COc1ccc(F)cc1-c1ccc(CN2CCCCC2C(=O)NCc2ccccc2)cc1 (stereo not given),.,.,.,-,.
CCCCNc1oc(-c2ccc(COc3ccc(OC)cc3)o2)nc1C#N,-,-,.,-31,-
O=C(NCc1ccc(Cl)cc1)c1ccc2nnc(-c3cccnc3)n2c1,-,-,-,-,.
Cc1cc2cc(C(=O)N(C)Cc3ccc4nsnc4c3)ccc2o1,-,-,-[11.5 µM],-32,?
Cc1cc(O)c2ccccc2c1O,-,-,?,-28,?
COc1ccc(-c2cnc3[nH]cc(CC(=O)Nc4ccncc4)c3c2)cc1,-,-,-,-39,?
SMILES,SNCA expr inhib,HEK293 viab,GPT2 inhibitor,IP6K1 inh,IP6K1 conf
O=C(NCc1cccc(Cl)c1)c1cc2c(s1)-c1ccccc1OC2,-,-,.,-26,-
CC(C)NCC(O)c1ccc2ccccc2c1 (stereo not given),-,-,-,-,.
NC(=O)c1cc(S(=O)(=O)NCc2cccc(Br)c2)cs1,-,-,.,-30,-
O=C(Nc1ccc(N2CCC(N3CCCCC3)CC2)c(C(=O)O)c1)c1ccc(Br)cc1,-,-,.,-29,?
CC(C)NC(=O)N1CCN(c2nccc(Nc3ccccc3F)n2)CC1,-,-[12.5 µM],-,-,.
C[S+](=O)([O-])c1cccc(NC(=O)Cc2c[nH]c3ncc(-c4ccccc4)cc23)c1,-,-,-,-26,?
NC(=O)Cc1c[nH]c2ncc(-c3cccc(O)c3)cc12,-,-,-,-38,?
O=C(NCCCc1ccccc1)c1cc(-c2ccccc2)c2nncn2n1,-,-,-,-,.
C#CCNC(=O)c1ccc(-c2ccc(OC)nn2)cc1Cl,.,.,.,-,.
Nc1ccc(O)c([N+](=O)[O-])c1,-,-,?,-28,32µM
Cc1ccc(OCCCCn2cnc3ccccc32)cc1,-,-,.,-33,?
CN1C[C@H](NCc2ccc(C(F)(F)F)cc2)CCC[C@@H](C(=O)NC2CC2)CC1=O,-,-,-,-,.
Cn1ncc2c(C(=O)NCc3ccc(Cl)cc3)cc(-c3ccccc3F)nc21,.,.,.,-,.
COc1ccc(NC(=O)Cn2nnc(C(=O)Nc3ccc(C)c(F)c3)c2N)cc1Cl,-,-,.,-,.
COc1ccc(-c2noc([C@@H]3C[C@H](NS(=O)(=O)c4ccc(OC)cc4)CN3C)n2)cc1,-,-,-,-,.
CCN1C(=O)C2CC3(CCN(Cc4ccc(F)c(F)c4)CC3)CN2C1=O (stereo not given),-,-,-,-,.
Cc1ccc(OCc2nc(C3CCN(C(=O)NCc4ccccc4)C3)no2)cc1 (stereo not given),-,-,?,-,.
O=C(Nc1cnc(N2CCC(N3CCCCC3)CC2)c(C(=O)O)c1)c1ccc(Br)cc1,-,-,.,-34,?
COc1ccc(C(=O)N2CCC(N3C(=O)c4c(c(C)nn4-c4ccccc4)C3C)CC2)cc1 (stereo not given),.,.,.,-,.
Cc1ccc2c(=O)cc(C(=O)Nc3ccc(S(=O)(=O)N4CCCCC4)cc3)oc2c1C,-,-,.,-,.
COc1cc([N+](=O)[O-])ccc1NC(=O)c1nc2ccccc2n(C)c1=O,-,-,.,-,.
Cc1c(Cn2c(C)nc3c(C(=O)O)cc(N4CCOCC4)cc32)cccc1C(F)(F)F,-,-,-,-,-
COc1ccccc1CNC(=O)c1cc2c(s1)-c1ccccc1OC2,-,-,.,-,.
CSc1ccc(/C=C/c2nc3ccccc3n2S(=O)(=O)c2ccc(F)c(C)c2)cc1,-,-,.,-39,?
Fc1ccc(-c2csc(=Nc3cccc(C(F)(F)F)c3)n2Cc2ccc3c(c2)OCO3)cc1,-,-,.,-26,-
Cn1c(=O)c2[nH]c(-c3ccc(S(=O)(=O)O)cc3)nc2n(C)c1=O,-,-,-,.,-
O=C(C1CCC1)N1CCC(=O)N(C2CCCC2)Cc2ccccc21,.,.,.,-,.
COc1ccc(F)cc1-c1cccc(C(=O)NCC(=O)NCCC2CCCCC2)c1,.,.,.,-,.
